Screens deposited in PubChem BioAssay by National Center for Advancing Translational Sciences (NCATS).
This is a sample that favours compounds with a hit; in the whole collection about 19% have one here.
DT40 TDP1 no CPT = qHTS for Inhibitors of human tyrosyl-DNA phosphodiesterase 1 (TDP1): qHTS in cells in absence of CPT. Potency, µM (top dose mostly 46.2 µM), inactives show top-dose activity change, negative = growth inhibition, most hits filed as inhibitors. DT40 Tdp1-/- hTDP1 cells, no CPT, ATP luminescence, 48 h. hit rate 15% among 420,000. AID 686978, 2013; further: potency means the concentration at half of the fitted maximal effect; nearly all actives have a fitted effect of over 55% in size
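Growth kinetics read by CellTiter-Glo luminescence after ≥48 hr at 37 °C. Cells: DT40 Tdp1-/- stably carrying human TDP1, 400 per well, compound exposure in the absence of CPT (DMSO vehicle).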
DT40 TDP1 CPT = growth inhibition of DT40 Tdp1-/-;hTDP1 cells with camptothecin (screen for TDP1 inhibitors); chicken DT40 Tdp1-/-;hTDP1 cells + 20 nM CPT, ATP luminescence, 48 h; Potency, µM (titrated, usually from 46.2 µM), for the others: at the highest dose activity change, negative = growth inhibition, usual class: inhibitors; hit rate 12% among 420,000; AID 686979; further: potency means the concentration at half of the fitted maximal effect; nearly all actives have a fitted effect of over 55% in size
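Cell growth measured by CellTiter-Glo luminescence after a minimum 48 h, 37 C compound exposure with 20 nM CPT in Tdp1-knockout DT40 cells stably expressing hTDP1, seeded 400/well; qHTS titration format.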
HT1080NT lethal = kills 2HG-producing HT-1080-NT fibrosarcoma cells | Potency, µM (series often up to 46.1 µM), for the others: at the highest dose activity, negative = less viability, most hits filed as cytotoxic | hit rate 1.6% among 360,000 | AID 686970 | HT-1080-NT fibrosarcoma viability, CellTiter-Glo ATP luminescence, 48 h;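 further: NT is the 2HG producing partner of a matched IDH1 knockdown line; potency means the concentration at half of the fitted maximal effect; 0% = DMSO-treated cells and -100% = media-only wells without cells; nearly all actives have a fitted effect of over 55% in size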
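Compounds were tested in concentration-response format on HT-1080-NT cells for 48 hours at 37 degrees C. Cell viability came from CellTiter-Glo luminescence; curves were classified by r2, response magnitude and activity.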
HT1080 IDH1KD tx = HT-1080 IDH1 knockdown cell toxicity (counter line) | HT-1080 IDH1 knockdown viability, ATP luminescence, 48 h | Potency, µM (titrated, usually from 46.1 µM), inactives show at the highest dose activity, negative = toxicity, actives largely listed as cytotoxic | hit rate 2% among 360,000;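 further: potency means the concentration at half of the fitted maximal effect; 0% = DMSO wells and -100% = cell-free medium wells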
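IDH1KD HT-1080 cells, 750/well, RPMI + 5% FBS; compound pinned after 2 h settling; 48 h, 37 °C; CellTiter-Glo luminescence; % activity normalised to DMSO and no-cell wells; curves fitted, classed by r2 and efficacy.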
IL1B secr inh = blocks inflammasome-driven IL-1 beta release; AID 743279; THP-1 LPS/ATP IL-1B secretion, AlphaLISA, 16 h; stronger effect = lower value; hit rate 4.7% among 360,000; activity change, % at 57.5 µM; in the data active means activity change below about -50%; inconclusive means mostly about -30% to -49%
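THP-1 cells pretreated 1 hr with compounds (up to 57.5 uM final), then stimulated with LPS (250 ng/mL final) plus ATP (1.25 mM final); secreted IL-1B measured by AlphaLISA after 16 hr, decreased signal indicating inhibition.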
The depositor's hits bear a star; ? = inconclusive; / = no result shown; [ ] = dose if it differs, or a comment. Unless noted, the call rests on the fitted dose curve; in most records, active means well fitted curve in the direction sought with a large enough effect; inconclusive means small, poorly fitted or top-dose-only effect, or another doubt; inactive means no such curve, though single readings can be large; an effect the other way counts as inactive or inconclusive. Unless noted, on the % scale 0 is the no-effect control and ±100 the full control effect.

SMILES	DT40 TDP1 no CPT	DT40 TDP1 CPT	HT1080NT lethal	HT1080 IDH1KD tx	IL1B secr inh
CCc1ccc([C@@H]2CC=C(C(=O)O)[C@H](c3ccccc3)N2S(=O)(=O)c2ccc(C)cc2)cc1	-19%	-6%	12%	-4%	30
CC(C)N(C(C)C)S(=O)(=O)c1ccc(NN)nc1	?	?	?	?	94
O=C1CCCC/C=C\C[C@H](CC(=O)N(CCO)Cc2ccccc2)C(=O)NC[C@H](c2ccccc2)O1	?	?	8%	-9%	-7
COc1cc(/C=N/NC(=O)c2sc3nc(C)cc(C)c3c2N)ccc1O	3.3µM*	?	?	?	-89*
COc1ccccc1N(C)S(=O)(=O)c1ccc(Cl)c(C(=O)NCC2(N(C)C)CCCCC2)c1	8.2µM*	?	-13%	-11%	?
COc1ccc(NC(=O)c2c(C)noc2-c2snnc2C)cc1	21µM*	?	?	?	-5
O=C(N/N=C/c1cccc(O)c1)c1ccc(COc2ccccc2Br)cc1	?	?	-14%	-21%	-68*
C[C@H]1CN([C@@H](C)CO)C(=O)c2cc(Br)cnc2O[C@@H]1CN(C)S(=O)(=O)c1ccccc1	?	?	4%	2%	8
Cc1cc(-c2cc(N)n(-c3ccccc3)n2)c(C)n1C1CCCC1	?	29µM*	?	0%	-12
O=C(Nc1ccc(-c2nc3ccccc3o2)cc1)c1ccc2c(c1)OCO2	-29%	?	-19%	?	28
CCc1ccc(S(=O)(=O)Nc2ccc3c(c2)sc(=O)n3C)cc1	15µM*	21µM*	/	/	/
Cc1ccc(NC(=O)O/N=C/c2c(C)nn(C(C)(C)C)c2C)cc1Cl	-21%	0%	1%	-2%	18
CC1=C(C(=O)N2CCOCC2)CC(CC(=O)NC(c2ccccc2)c2ccccc2)C(=O)N1Cc1ccc(C(C)(C)C)cc1 (centres undefined)	16µM*	?	-25%	-26%	-19
CN(C)c1ccc(C=NCC2COc3ccccc3O2)cc1 (centres undefined)	2%	2%	10%	4%	-10
C#Cc1ccc(NC(=O)C2(C)CCN2C(=O)C2(c3ccccc3)CCCC2)cc1 (centres undefined)	16µM*	23µM*	?	?	?
Cc1ccc(C(C)C)c(OCc2nc(-c3nonc3N)no2)c1	7.3µM*	16µM*	-7%	-28%	?
CC(=O)N1c2ccc(S(=O)(=O)N3CCC(C(=O)Nc4cccc(C)c4)CC3)cc2CC1C (centres undefined)	?	16µM*	-1%	-8%	21
CC(Sc1nnnn1-c1ccccc1)C(=O)Nc1ccc(N2CCN(C)CC2)cc1 (centres undefined)	10µM*	13µM*	3%	0%	-18
CC(C)NC(=O)CN(Cc1ccc(F)cc1)C(=O)CCC(=O)Nc1nccs1	-10%	-17%	0%	-7%	-4
CN1C/C(=C/c2ccsc2)C(=O)/C(=C/c2ccsc2)C1	13µM*	10µM*	?	?	-94*
CCC(C)NC(=O)/C=C1\Sc2ccccc2NC1=O (centres undefined)	?	-12%	28%	7%	-61*
CC(C)(C)c1csc(NC(=O)c2ccccc2O)n1	?	-23%	?	?	-83*
CC(C)(C)OC(=O)NCc1ccc(CNC(=O)c2[nH]cnc2C(=O)NCC(=O)OCc2ccccc2)cc1	?	?	-27%	-23%	-1
NC(N)=Nc1nc2ccc([N+](=O)[O-])cc2[nH]1	29µM*	-17%	-7%	-4%	?
CCOc1ccccc1NC(=O)CSc1nc2ccccc2nc1N1CCOCC1	21µM*	23µM*	0%	-1%	12
SMILES	DT40 TDP1 no CPT	DT40 TDP1 CPT	HT1080NT lethal	HT1080 IDH1KD tx	IL1B secr inh
O=C(O)/C=C/c1cn(-c2ccccc2)nc1-c1ccc(-c2ccc([N+](=O)[O-])cc2)o1	?	-25%	11%	18%	-7
COC(=O)c1cccc(NS(=O)(=O)c2ccc(OC)cc2)c1C	6.5µM*	5.2µM*	12µM*	-23%[9.24 µM]	33
Cc1ccc(NC(=O)CN(C)C(=O)c2cccnc2Nc2cccc(C(F)(F)F)c2)cc1	?	?	?	?	-79*
Cc1ccn2c(CNCC3COCCO3)c(C(=O)N3CCCCCC3)nc2c1 (centres undefined)	2%	0%	1%	9%	11
C[C@@H](C(=O)NCc1ccc(S(C)(=O)=O)cc1)[C@@H]1C[C@@]1(C)[C@@H](NC(=O)OCc1ccccc1)c1ccccc1	15µM*	21µM*	9%	0%	-4
COc1ccc(-c2cc(=O)oc3c4c(ccc23)OCN(Cc2cccc(OC)c2)C4)cc1	16µM*	10µM*	/	/	/
Cc1ccc(NC(=S)N(CCCN2CCCC2)Cc2cccn2Cc2ccc(Cl)cc2)cc1C	21µM*	?	1%	-16%	-4
COc1ccccc1C1CN(CC(=O)N[C@H]2CCCCNC2=O)Cc2ccccc2O1 (some centres undefined)	?	4%[9.04 µM]	/	/	/
CCOC(=O)C1=CC[C@@H](c2ccccc2Cl)N(S(=O)(=O)c2ccc(C)cc2)[C@H]1C(=O)OCC	21µM*	?	-2%	-12%	-1
CC(O)[C@H]1CNC(=O)C(=O)N1CC(C)(C)C (some centres undefined)	-26%	2%	15%	18%	33
Oc1cncc(Cc2ccccc2)c1	?	-18%	-4%	1%	4
Cc1nc(Cl)c(C(=O)NCc2ccccc2)c(C)c1[N+](=O)[O-]	-2%	-3%	0%	17%	20
Cc1oc(-c2ccccc2)nc1CNC(=O)Nc1ccccc1	?	-28%	/	/	/
OC(Cc1ccc2ccccc2n1)c1c(Cl)cccc1Cl (centres undefined)	-26%	4%	/	/	/
C=CCC[C@H](Cc1ccc(F)cc1)C(=O)OC[C@H](Cc1c[nH]c2ccccc12)NC(=O)[C@H](CC=C)CC(=O)N(CCO)Cc1ccccc1	26µM*	?	?	?	?
Cc1cc(C(=O)COC(=O)c2n[nH]c3ccccc23)c(C)n1CC1CCCO1 (centres undefined)	?	-19%	-2%	-17%	6
O=C(C[N+]1(CCO)CCOCC1)c1ccc2ccccc2c1	-23%	6%	/	/	/
COc1ccc(CN2C(=O)c3ccccc3C2=O)cc1	-1%	22%	-1%	4%	-11
COc1ccc(Cc2nc(N)nc(N)n2)cc1	-1%	1%	1%	0%	12
